Data published in the supplement of paper PMC10849652.
The full data set covers some 7,900 targets. This sample favours those with a hit. About 0.6% of all pairs of compound and target were hits. A number with no mark means an inactive call.

Experiments:
Assay in all cases: log2 fold change, soluble protein after heating vs DMSO (PISA); higher = thermal stabilisation; K562 cells, 10 uM, 30 min; active = over 0.2 and 3.5 SD of the protein, either way, in both replicates (recomputed)
[1] = compound: CN1CCN(CCOc2cc(OC3CCOCC3)c3c(Nc4c(Cl)ccc5c4OCO5)ncnc3c2)CC1 [saracatinib]
Method in brief: (§1)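 Values are thermal stability changes relative to control samples and are taken from duplicates. They are stated as log2 fold changes. Before quantification by TMTpro 16plex LC-MS/MS with equalised channel sums, K562 cells at 2×10^6 cells/mL were treated with 10 μM compound for 30 min, heated in aliquots for 3 min across 48°C-58°C, pooled, extracted in PBS with 0.5% NP-40 at 4°C, and centrifuged at 21,000xg for 90 min to give the soluble supernatant.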

[2] = compound: CN1CCN(c2nc(C3=C(c4c[nH]c5ccccc45)C(=O)NC3=O)c3ccccc3n2)CC1 [sotrastaurin]
Method in brief: as §1

[3] = compound: CN1CC[C@H](c2c(O)cc(O)c3c(=O)cc(-c4ccccc4Cl)oc23)[C@H](O)C1 [alvocidib]
Method in brief: as §1

[4] = compound: CN1CCc2c(c3ccccc3n2Cc2ccc(C(=O)NO)cc2)C1 [Tubastatin A]
Method in brief: as §1

[5] = compound: CNC(=O)c1ccc(Nc2ncc(C(F)(F)F)c(NCc3nccnc3N(C)S(C)(=O)=O)n2)cc1 [defactinib]
Method in brief: as §1

[6] = compound: CNCc1ccc(-c2[nH]c3cc(F)cc4c3c2CCNC4=O)cc1 [rucaparib]
Method in brief: as §1

[7] = compound: CNc1nc(-c2ccc3c(N)n[nH]c3c2)cc(N2C[C@@H](C(=O)NC3CCCCC3)CC[C@H]2C)n1
Method in brief: as §1

[8] = compound: COC(=O)N[C@@H](C)CNc1nccc(-c2cn(C(C)C)nc2-c2cc(Cl)cc(NS(C)(=O)=O)c2F)n1 [encorafenib]
Method in brief: as §1

[9] = compound: COC(=O)[C@H](CCSC)NC(=O)C1=C(C=C(C=C1)NC[C@H](CS)N)C2=CC=CC=C2
Method in brief: as §1

[10] = compound: CNC(=O)C1=CC=CC=C1NC2=NC(=NC=C2Cl)NC3=C(C=C(C=C3)N4CCOCC4)OC
Method in brief: as §1

UniProt Q14061, sequence (Q14061 whole entry, looked up): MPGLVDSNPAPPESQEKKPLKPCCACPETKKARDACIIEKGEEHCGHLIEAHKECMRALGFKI
UniProt Q5T5Y3, sequence (Q5T5Y3 whole entry, looked up): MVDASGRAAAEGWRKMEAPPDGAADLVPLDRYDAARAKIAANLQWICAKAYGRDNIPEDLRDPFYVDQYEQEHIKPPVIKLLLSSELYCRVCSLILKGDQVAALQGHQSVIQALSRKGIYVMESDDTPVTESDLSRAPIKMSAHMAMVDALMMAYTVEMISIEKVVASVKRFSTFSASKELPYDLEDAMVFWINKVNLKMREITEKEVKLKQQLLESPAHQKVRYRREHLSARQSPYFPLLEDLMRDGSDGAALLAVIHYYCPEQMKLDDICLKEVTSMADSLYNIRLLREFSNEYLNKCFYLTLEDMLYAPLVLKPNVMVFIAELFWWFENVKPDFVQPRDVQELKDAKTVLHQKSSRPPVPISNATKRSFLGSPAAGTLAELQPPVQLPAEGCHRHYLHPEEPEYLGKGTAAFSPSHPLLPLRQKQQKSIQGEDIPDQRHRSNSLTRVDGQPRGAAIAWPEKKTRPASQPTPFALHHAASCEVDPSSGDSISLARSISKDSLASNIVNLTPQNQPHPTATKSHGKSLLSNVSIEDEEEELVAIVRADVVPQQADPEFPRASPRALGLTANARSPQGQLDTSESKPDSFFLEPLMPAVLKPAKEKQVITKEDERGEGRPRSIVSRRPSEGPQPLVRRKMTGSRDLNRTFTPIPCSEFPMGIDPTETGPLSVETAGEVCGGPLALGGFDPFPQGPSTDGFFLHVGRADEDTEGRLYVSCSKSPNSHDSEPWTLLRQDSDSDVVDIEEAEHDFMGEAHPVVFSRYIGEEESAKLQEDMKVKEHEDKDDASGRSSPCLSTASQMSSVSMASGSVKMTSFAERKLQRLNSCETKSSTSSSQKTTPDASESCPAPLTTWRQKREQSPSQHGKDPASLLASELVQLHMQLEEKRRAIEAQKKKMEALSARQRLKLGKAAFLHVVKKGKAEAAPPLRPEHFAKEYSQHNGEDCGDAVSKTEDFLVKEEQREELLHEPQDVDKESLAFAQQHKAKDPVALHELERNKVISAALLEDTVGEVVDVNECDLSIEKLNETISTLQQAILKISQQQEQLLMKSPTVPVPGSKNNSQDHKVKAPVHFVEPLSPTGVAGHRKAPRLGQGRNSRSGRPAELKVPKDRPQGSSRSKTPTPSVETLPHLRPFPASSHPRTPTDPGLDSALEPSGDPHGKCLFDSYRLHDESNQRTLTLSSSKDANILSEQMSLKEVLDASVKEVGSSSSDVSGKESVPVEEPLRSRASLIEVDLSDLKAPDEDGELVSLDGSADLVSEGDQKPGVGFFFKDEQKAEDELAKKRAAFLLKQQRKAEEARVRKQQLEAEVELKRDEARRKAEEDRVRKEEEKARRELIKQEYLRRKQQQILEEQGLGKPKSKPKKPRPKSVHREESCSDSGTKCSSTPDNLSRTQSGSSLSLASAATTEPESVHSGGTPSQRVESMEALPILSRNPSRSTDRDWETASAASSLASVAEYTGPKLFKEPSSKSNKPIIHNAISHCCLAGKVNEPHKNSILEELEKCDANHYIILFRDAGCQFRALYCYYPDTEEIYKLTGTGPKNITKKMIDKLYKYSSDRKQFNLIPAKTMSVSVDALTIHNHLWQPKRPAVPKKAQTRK
UniProt Q14677, sequence (Q14677 whole entry, looked up): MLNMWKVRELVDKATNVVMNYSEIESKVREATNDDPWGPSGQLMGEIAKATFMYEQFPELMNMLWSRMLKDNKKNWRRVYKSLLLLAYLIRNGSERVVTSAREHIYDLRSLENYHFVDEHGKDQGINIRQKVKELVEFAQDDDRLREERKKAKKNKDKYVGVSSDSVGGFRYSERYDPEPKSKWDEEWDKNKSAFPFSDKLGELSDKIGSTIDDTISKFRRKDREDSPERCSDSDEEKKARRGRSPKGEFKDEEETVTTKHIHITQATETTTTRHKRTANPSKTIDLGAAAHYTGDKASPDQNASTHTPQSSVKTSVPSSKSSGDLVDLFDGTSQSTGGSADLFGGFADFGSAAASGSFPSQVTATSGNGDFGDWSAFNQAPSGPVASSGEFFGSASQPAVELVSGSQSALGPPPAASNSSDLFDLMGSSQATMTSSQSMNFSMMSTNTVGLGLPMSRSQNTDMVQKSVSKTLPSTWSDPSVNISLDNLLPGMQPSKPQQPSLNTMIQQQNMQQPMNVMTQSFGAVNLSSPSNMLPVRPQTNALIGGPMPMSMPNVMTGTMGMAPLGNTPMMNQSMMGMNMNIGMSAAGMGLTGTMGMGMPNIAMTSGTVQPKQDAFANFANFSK
UniProt Q00536, sequence (Q00536 whole entry, looked up): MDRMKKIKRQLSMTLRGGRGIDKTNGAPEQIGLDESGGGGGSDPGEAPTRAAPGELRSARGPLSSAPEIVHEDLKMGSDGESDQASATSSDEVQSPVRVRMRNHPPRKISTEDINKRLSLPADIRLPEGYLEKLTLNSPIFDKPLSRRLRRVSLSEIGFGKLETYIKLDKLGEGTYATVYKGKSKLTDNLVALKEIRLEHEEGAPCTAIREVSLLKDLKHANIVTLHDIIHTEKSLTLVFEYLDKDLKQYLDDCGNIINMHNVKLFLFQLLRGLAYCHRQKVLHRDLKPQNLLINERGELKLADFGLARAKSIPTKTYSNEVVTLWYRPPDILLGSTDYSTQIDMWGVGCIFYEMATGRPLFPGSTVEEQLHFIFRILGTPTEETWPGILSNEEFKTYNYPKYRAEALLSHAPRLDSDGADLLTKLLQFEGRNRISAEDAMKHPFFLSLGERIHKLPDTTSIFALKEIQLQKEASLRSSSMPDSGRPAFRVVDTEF
UniProt P51636, sequence (P51636 whole entry, looked up): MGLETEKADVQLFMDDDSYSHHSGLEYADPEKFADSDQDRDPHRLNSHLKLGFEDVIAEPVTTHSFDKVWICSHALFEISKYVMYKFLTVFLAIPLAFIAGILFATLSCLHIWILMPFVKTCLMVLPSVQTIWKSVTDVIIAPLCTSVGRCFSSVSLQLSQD
UniProt Q9UHN6, sequence (Q9UHN6 whole entry, looked up): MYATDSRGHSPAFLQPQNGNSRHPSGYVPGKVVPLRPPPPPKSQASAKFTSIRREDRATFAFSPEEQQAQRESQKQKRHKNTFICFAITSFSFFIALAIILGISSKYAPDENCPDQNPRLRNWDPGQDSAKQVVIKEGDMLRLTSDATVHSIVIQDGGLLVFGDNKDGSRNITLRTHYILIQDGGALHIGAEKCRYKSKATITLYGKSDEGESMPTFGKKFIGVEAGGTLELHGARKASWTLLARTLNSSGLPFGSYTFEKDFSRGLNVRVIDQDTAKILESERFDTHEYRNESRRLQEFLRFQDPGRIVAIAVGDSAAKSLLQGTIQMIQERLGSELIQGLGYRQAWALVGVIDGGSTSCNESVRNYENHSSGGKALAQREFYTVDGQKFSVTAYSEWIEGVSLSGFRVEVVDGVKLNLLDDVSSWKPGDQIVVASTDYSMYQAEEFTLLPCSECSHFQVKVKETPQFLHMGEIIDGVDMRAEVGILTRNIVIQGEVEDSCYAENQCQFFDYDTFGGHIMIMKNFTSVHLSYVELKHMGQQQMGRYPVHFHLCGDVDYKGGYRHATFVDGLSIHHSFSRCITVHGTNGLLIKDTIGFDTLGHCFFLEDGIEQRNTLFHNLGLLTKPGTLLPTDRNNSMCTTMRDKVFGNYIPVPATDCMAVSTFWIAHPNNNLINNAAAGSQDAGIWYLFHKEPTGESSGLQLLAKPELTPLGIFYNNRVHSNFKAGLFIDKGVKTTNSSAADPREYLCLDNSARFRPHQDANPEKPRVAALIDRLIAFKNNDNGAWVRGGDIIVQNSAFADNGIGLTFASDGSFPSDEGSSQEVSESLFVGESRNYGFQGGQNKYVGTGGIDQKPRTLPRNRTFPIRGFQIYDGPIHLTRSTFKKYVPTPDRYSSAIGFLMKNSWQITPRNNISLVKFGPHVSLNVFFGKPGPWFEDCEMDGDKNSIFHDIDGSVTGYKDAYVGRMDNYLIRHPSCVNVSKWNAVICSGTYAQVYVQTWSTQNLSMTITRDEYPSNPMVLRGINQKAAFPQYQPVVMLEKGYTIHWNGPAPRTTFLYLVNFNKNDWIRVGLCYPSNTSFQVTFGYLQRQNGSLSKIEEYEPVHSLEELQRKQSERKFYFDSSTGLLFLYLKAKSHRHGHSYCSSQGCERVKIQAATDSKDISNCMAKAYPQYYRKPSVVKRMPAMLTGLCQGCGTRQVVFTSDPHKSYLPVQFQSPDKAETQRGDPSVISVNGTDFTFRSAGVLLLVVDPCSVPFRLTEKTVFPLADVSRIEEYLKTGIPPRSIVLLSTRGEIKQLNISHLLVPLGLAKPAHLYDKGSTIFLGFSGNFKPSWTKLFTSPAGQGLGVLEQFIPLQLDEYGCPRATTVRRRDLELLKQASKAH
UniProt Q8WUD6, sequence (Q8WUD6 whole entry, looked up): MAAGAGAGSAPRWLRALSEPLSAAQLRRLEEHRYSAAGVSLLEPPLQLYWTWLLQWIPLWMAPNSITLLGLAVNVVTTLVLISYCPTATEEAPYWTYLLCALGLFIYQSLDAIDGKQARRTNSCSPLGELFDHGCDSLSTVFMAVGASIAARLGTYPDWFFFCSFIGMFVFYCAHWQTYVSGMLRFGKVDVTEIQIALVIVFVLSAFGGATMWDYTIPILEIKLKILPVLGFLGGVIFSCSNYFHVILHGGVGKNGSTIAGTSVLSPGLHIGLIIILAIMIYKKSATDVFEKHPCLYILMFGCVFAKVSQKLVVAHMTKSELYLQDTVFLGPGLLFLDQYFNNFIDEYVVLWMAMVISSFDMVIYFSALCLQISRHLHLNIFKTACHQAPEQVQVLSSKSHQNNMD
UniProt Q13901, sequence (Q13901 whole entry, looked up): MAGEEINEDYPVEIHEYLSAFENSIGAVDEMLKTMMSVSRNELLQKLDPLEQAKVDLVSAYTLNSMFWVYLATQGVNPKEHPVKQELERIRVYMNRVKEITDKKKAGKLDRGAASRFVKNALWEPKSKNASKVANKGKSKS
UniProt P15954, sequence (P15954 whole entry, looked up): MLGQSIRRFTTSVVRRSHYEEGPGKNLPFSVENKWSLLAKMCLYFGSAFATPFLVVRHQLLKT

Row | Target | log2 fold change [1] | log2 fold change [2] | log2 fold change [3] | log2 fold change [4] | log2 fold change [5] | log2 fold change [6] | log2 fold change [7] | log2 fold change [8] | log2 fold change [9] | log2 fold change [10]
1 | CASP10 isoform 4 (UniProt Q92851) | 0.034 | -0.138 | -0.116 | 0.127 | 0.028 | 0.111 | 0.04 | 0.164 | -0.039 | 
2 | CASP8 isoform 9 (UniProt Q14790) | -0.032 | -0.019 |  | 0.115 | -0.1 | 0.011 | 0.04 | 0.044 | 0.037 | 0.053
3 | CDK5RAP1 (UniProt Q96SZ6) | 0.192 | 0.072 | -0.077 | -0.238 (active) | 0.022 | 0.035 | 0.057 | 0.053 | -0.048 | 0.044
4 | CAV2 (UniProt P51636) | -0.006 | 0.045 |  | 0.159 |  |  | 0.013 |  |  | -0.019
5 | CRMP1 isoform 2 (UniProt Q14194) | -0.059 | 0.107 | -0.052 | 0.025 | -0.149 |  | -0.041 |  | 0.025 | 0.024
6 | COX17 (UniProt Q14061) | -0.092 | -0.023 | -0.101 | -0.113 | -0.072 |  | 0.023 |  | 0.147 | -0.008
7 | CORO2A (UniProt Q92828) | 0.016 | 0.015 | -0.021 | -0.055 | -0.015 | -0.266 | -0.097 | 0.21 | -0.028 | 0.053
8 | CAB39L (UniProt Q9H9S4) | 0.043 | -0.213 |  | 0.056 | -0.09 | 0.003 | 0.015 | -0.144 | 0.043 | 0.049
9 | CDK16 isoform 2 (UniProt Q00536) | -0.014 | 0.246 |  | 0.014 | 0.236 | 0.278 | -0.102 | 0.016 | -0.146 | 0.027
10 | CRTC1 isoform 2 (UniProt Q6UUV9) | -0.026 | 0.011 |  | -0.009 | -0.021 |  | -0.062 |  | 0.009 | -0.101
11 | CASP9 (UniProt P55211) | -0.206 | -0.25 | -0.136 | 0.098 | -0.165 | 0.161 | -0.051 | 0.012 | -0.035 | 
12 | CENPE (UniProt Q02224) | 0.318 | -0.19 | -0.385 | 0.091 | -0.056 |  | 0.399 |  | 0.198 | -0.277
13 | CLN5 (UniProt O75503) | -0.283 | -0.008 | 0.01 | 0.079 |  |  | -0.715 |  |  | 0.032
14 | C9orf72 (UniProt Q96LT7) | 0.071 | 0.129 | -0.04 | -0.126 | -0.056 |  | -0.021 |  | 0 | -0.071
15 | CCDC167 (UniProt Q9P0B6) | -0.05 | -0.018 | 0.061 | -0.063 |  | 0.021 | 0.104 | -0.037 |  | -0.006
16 | COX7C (UniProt P15954) | 0.026 | 0.028 |  | 0.03 | 0.031 | 0.011 | -0.054 | -0.06 | 0.047 | 0.007
17 | CHPT1 (UniProt Q8WUD6) | -0.066 | -0.016 | -0.118 | -0.08 |  | -0.069 | 0.034 | 0.103 |  | 
18 | CDAN1 (UniProt Q8IWY9) | -0.012 | -0.03 | -0.019 | 0.009 | 0.024 | 0.085 | -0.006 | 0.005 | 0.112 | -0.029
19 | CD84 (UniProt Q9UIB8) | -0.012 | -0.144 | -0.111 | -0.039 |  |  | 0.56 (active) |  |  | -0.119

Row | Target | log2 fold change [1] | log2 fold change [2] | log2 fold change [3] | log2 fold change [4] | log2 fold change [5] | log2 fold change [6] | log2 fold change [7] | log2 fold change [8] | log2 fold change [9] | log2 fold change [10]
20 | CCAR2 isoform 2 (UniProt Q8N163) | -0.102 | -0.231 | -0.254 | 0.122 | -0.42 (active) | -0.106 | 0.031 | -0.011 | 0 | -0.083
21 | CAMSAP1 isoform 3 (UniProt Q5T5Y3) | -0.084 | -0.175 | -0.027 | 0.071 | 0.051 | 0.048 | -0.071 | 0.065 | 0.017 | -0.191
22 | CSNK1A1 (UniProt P48729) | -0.028 | 0.011 | 0.146 | 0.115 | 0.058 | 0.128 | 0.042 | 0.037 | -0.016 | 
23 | COG2 (UniProt Q14746) | 0.001 | -0.32 | 0.137 | -0.08 |  | -0.272 | -0.085 | 0.007 |  | -0.135
24 | CDK17 isoform 2 (UniProt Q00537) | 0.008 | -0.036 | 0.602 (active) |  | 0.11 | 0.494 | 0.06 | -0.027 | 0.014 | -0.017
25 | C6orf120 (UniProt Q7Z4R8) | -0.097 | 0.008 |  | 0.041 | 0.024 | 0.127 | 0.041 | 0.074 | -0.045 | -0.145
26 | CEP128 (UniProt Q6ZU80) | -0.092 | -0.022 | 0.033 | 0.024 | 0.027 | -0.306 | -0.22 | 0.061 | 0.044 | 
27 | C1D (UniProt Q13901) |  | 0.005 |  | 0.079 | 0.042 | -0.005 |  | 0.009 | 0.091 | 0.001
28 | CCDC82 (UniProt Q8N4S0) | 0 |  | -0.065 | 0.102 | -0.09 | -0.069 | -0.139 | 0.021 | -0.037 | 0.03
29 | CDK2AP2 (UniProt O75956) |  |  | -0.048 |  |  | 0.134 |  | -0.038 |  | -0.092
30 | CLINT1 (UniProt Q14677) | -0.003 |  | -0.112 | -0.029 | -0.002 | 0.128 | -0.062 | -0.045 | 0.036 | 
31 | CEMIP2 (UniProt Q9UHN6) | -0.104 |  | -0.055 | -0.005 | 0.017 | 0.046 | -0.026 | -0.1 | 0.029 | 0.032
32 | CARD9 (UniProt Q9H257) |  |  |  |  |  |  |  |  |  | 0.388
33 | CLPTM1L (UniProt G5E9Z2) |  | -0.288 | 0.051 | -0.109 | 0.002 |  |  |  | -0.029 | 
34 | CREB3L2 (UniProt Q70SY1) |  |  | -0.242 | 0.282 | -0.039 |  |  |  | -0.172 | -0.19
35 | CFAP47 (UniProt Q6ZTR5) | 0.001 |  |  |  | -0.063 | -0.062 | -0.142 | -0.173 | 0.084 | 
36 | CLCN5 isoform 2 (UniProt P51795) | -0.001 |  | -0.032 | -0.006 | -0.033 | 0.097 | -0.116 | 0.075 | -0.025 | 0.009
37 | CLASP2 (UniProt O75122) |  |  | -0.069 |  |  | 0 |  | 0.098 |  | 0
